# According to PubChem BioAssay (NCATS):
# Calls of active or inactive are those of the source. Calls come from the whole dose curve; as a rule, active = well fitted inhibition curve with a large enough effect; inconclusive = small, poorly fitted or top-dose-only effect; inactive = no such curve, though single readings can be large or run the other way. Residues, ends and D or L forms follow the SMILES beside them. *: point of attachment. Cbz = O=C(OCc1ccccc1)*
# Molecular target: Single-stranded DNA cytosine deaminase (Homo sapiens) (UniProt Q9GZX7)
# Assay: Validation qHTS assay for inhibitors of Activation Induced Cytidine Deaminase (AID): AID signal (AID 1347429)
# Conditions: Recombinant AID, FRET ssDNA deamination with UDG, fluorescence; series mostly up to 115 µM; activity change, negative = inhibition: at the top concentration
# How it was run: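 AID+UDG coupled FRET deamination; cpds up to 114 uM final; DJC20/DJC23 substrate, 4 hr RT; NaOH stop, 30 min RT; read Ex 540/Em 590.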
# % is set by controls: 0 for no effect and ±100 for the full control effect.
# Single-stranded DNA cytosine deaminase (Homo sapiens), sequence (Q9GZX7 whole entry, looked up): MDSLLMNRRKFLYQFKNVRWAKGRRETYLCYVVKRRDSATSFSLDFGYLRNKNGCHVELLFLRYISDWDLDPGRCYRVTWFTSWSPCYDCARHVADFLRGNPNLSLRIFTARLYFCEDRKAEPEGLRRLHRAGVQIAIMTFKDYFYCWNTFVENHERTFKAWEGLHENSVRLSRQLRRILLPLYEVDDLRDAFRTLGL
row,Compound,"activity change, negative = inhibition"
1,O=C(O)c1cccnc1C(=O)O,27.7% (inactive)
2,c1ccc(CN2CCC3(CCCc4ccccc43)CC2)cc1,6.86% (inactive)
3,N[C@@H](Cc1ccc(O)c(I)c1)C(=O)O,14.4% (inactive)
4,CCCn1c(=O)c(C)cn2nc(N)nc12,18.5% (inactive)
5,c1ccc2nc(C3=NCCN3)ccc2c1,38.2% (inactive)
6,CN1CCC2(CCN3CCc4c(oc5ccccc45)C3C2)N(C)C1=O (stereo not drawn),37% (inactive)
7,CNC(=O)c1cc2c(cn1)[nH]c1ccccc12,5.12% (inactive)
8,Cn1ccnc1,-0.553% (inactive)
9,COC(=O)C(C)(N)Cc1ccc(O)cc1 (stereo not drawn),13.9% (inactive)
10,Cn1c(=O)c2[nH]c(-c3ccc(S(=O)(=O)O)cc3)nc2n(C)c1=O,22.9% (inactive)
11,CC1CCN=C(N)S1 (stereo not drawn),18.9% (inactive)
12,Oc1ccc(Cn2cc[nH]c2=S)cc1,18.3% (inactive)
13,Nc1nc2c(cnn2CCc2ccccc2)c2nc(-c3ccco3)nn12,24.9% (inactive)
14,O=C(O)c1cc(=O)cc(C(=O)O)[nH]1,22.8% (inactive)
15,CCc1ccc2c(-c3cccc(Cl)c3)nc(=O)n(CC)c2n1,4.21% (inactive)
16,O=C(O)C1CCNCC1,11.7% (inactive)
17,NC(N)=[N+]1CCc2ccccc2C1,11.7% (inactive)
18,CC(=O)[C@H]1CCC2C3CC=C4C[C@@H](OS(=O)(=O)O)CC[C@]4(C)C3CC[C@@]21C (stereo partly drawn),-0.37% (inactive)
19,C=C1C(=O)O[C@@H]2[C@H]3O[C@]3(C)CCC=C(C)CC[C@@H]12,11.8% (inactive)

row,Compound,"activity change, negative = inhibition"
1,Oc1cc2c(cc1O)C(c1ccccc1)CNCC2 (stereo not drawn),32.4% (inactive)
2,C=CCn1c(=O)c2c(nc(-c3ccc(S(=O)(=O)O)cc3)n2C)n(C)c1=O,19.9% (inactive)
3,NC(=O)c1ccccc1,0.453% (inactive)
4,CCCC(=O)NCCc1c2n(c3ccc(OC)cc13)CCCc1ccccc1-2,-2.34% (inactive)
5,C[C@H](O)C(=O)C1=Nc2c(nc(N)[nH]c2=O)NC1,31.5% (inactive)
6,N#CC(C#N)=C(N)/C(C#N)=C/c1ccc(O)cc1,105% (inactive)
7,c1ccc(C2CN3CCSC3=N2)cc1 (stereo not drawn),-1.35% (inactive)
8,OC[C@H]1O[C@H](n2cnc3c(N[C@H]4CCC[C@@H]4O)ncnc32)[C@H](O)[C@@H]1O,20.2% (inactive)
9,COc1ccc(-c2ccc(N)[n+](CCCC(=O)O)n2)cc1,9.12% (inactive)
10,OC[C@H]1NC[C@@H](O)[C@@H]1O,17% (inactive)
11,c1ccc2c(c1)CC(N1CCN(c3cccc4c3OCCO4)CC1)C2,7.41% (inactive)
12,OC1(c2ccc(Cl)cc2)CCN(Cc2c[nH]c3ccccc23)CC1,11.5% (inactive)
13,CC(C)[C@H](NC(=O)OCc1ccccc1)C(=O)N[C@H](C=O)Cc1ccccc1 (Cbz-Val-Phe-aldehyde),20.1% (inactive)
14,COc1cccc(OC)c1OCCNCC1CSc2ccccc2O1 (stereo not drawn),4.74% (inactive)
15,Cc1nc(N=Nc2cc(S(=O)(=O)O)c3cc([N+](=O)[O-])cc(S(=O)(=O)O)c3c2)c(COP(=O)(O)O)c(C=O)c1O,13.3% (inactive)
16,O=[N+]([O-])c1cccc2cn[nH]c12,20.2% (inactive)
17,CN(CC[C@@H](Oc1ccc(C(F)(F)F)cc1)c1ccccc1)CC(=O)O,7.36% (inactive)
18,Nc1ccc(CCNc2ncnc3c2ncn3C2OC(CO)C(O)C2O)cc1 (stereo not drawn),44.8% (inactive)
19,NC(Cc1cccc(-c2ccccc2CP(=O)(O)O)c1)C(=O)O (stereo not drawn),23.9% (inactive)
